We go through 40 molecules from PubChem BioAssay (EPA / NIEHS).

Active and inactive are the calls of the source. The calls were made as follows: active = hit-call score of the fitted dose curve at least 0.9, where 1 is the maximum; inactive = score below 0.9.

The nature of this test: CCTE_Harrill_HTTr_Apoptosis_MCF7: CCTE's 6-hour Apoptosis Assessment for the High-Throughput Transcriptomics (HTTr) Platform, in MCF-7 cells cultured in DMEM + 10% fetal bovine serum, Harrill Lab (AID 2284011). An excerpt: This is a cell-based assay that evaluates apoptosis using high content imaging to evaluate activation of caspase-3/7 using the CellEvent Caspase 3/7 Green detection reagent in 384-well format.One of seven assay components measured from the CCTE_Harrill_HTTr_Apoptosis assay. This was part of a full screening experiment. This is a cell-based assay that evaluates apoptosis in MCF-7 cells cultured in DMEM + 10% fetal bovine serum. High content imaging is used to evaluate activation of caspase-3/7 using the CellEvent Caspase 3/7 Green detection reagent. Measurements are taken at 6 hours after chemical dosing in 384-well format.The assay component endpoint CCTE_Harrill_HTTr_Apoptosis_MCF7 was analyzed with bidirectional fitting relation to DMSO as the negative control and baseline of activity. Using a type of viability reporter, gain-of-signal activity can be used to evaluate activation of caspase-3/7 using the CellEvent Caspase 3/7 Green detection reagent to understand changes in apoptosis. To generalize the intended target to other relatable targets, this assay endpoint is annotated to cell cycle, where the subfamily is apoptosis.
Chemicals were tested in MCF7 cells in an eight point dilution series with a six hour exposure duration.
Regarding `CCCCNC(=O)OCC#CI`, the outcome was inactive. For the molecule `CCCCOC(=O)c1ccccc1C(=O)OCCCC`, the outcome was inactive. Turning to `CCOP(=S)(OCC)SCn1c(=O)oc2cc(Cl)ccc21`, the outcome was inactive. In the case of `CCNc1nc(Cl)nc(NCC)n1`, the outcome was inactive.

Regarding `CNC(=S)S`, the outcome was inactive. In the case of `CCCN(CCC)c1c([N+](=O)[O-])cc(S(N)(=O)=O)cc1[N+](=O)[O-]`, the outcome was inactive. Take `CC(C)(C)c1ccc(CSc2cnn(C(C)(C)C)c(=O)c2Cl)cc1`: the outcome was inactive. Turning to `OC(c1ccc(Cl)cc1)(c1cncnc1)c1ccccc1Cl` (stereo not given), the outcome was inactive.

On to `CC1COC(Cn2cncn2)(c2ccc(Oc3ccc(Cl)cc3)cc2Cl)O1` (stereo not given), for which the outcome was inactive. For `O=C(O)COc1nc(Cl)c(Cl)cc1Cl` the value was “inactive”; for `CC(C)C1(C)N=C(c2nc3ccccc3cc2C(=O)O)NC1=O` (stereo not given), “inactive”. With `CCON=C(CC)C1=C(O)CC(c2c(C)cc(C)cc2C)CC1=O` (stereo not given), the outcome was inactive.

For the molecule `CCOC(=O)C(Cl)Cc1cc(-n2nc(C)n(C(F)F)c2=O)c(F)cc1Cl` (stereo not given), the outcome was inactive.

For `CCOC(=O)CC(SP(=S)(OC)OC)C(=O)OCC` (stereo not given), the result was inactive. For `Cc1c(F)c(F)c(COC(=O)C2C(/C=C(\Cl)C(F)(F)F)C2(C)C)c(F)c1F` (stereo not given), the result was inactive. For `C#CCOS(=O)OC1CCCCC1Oc1ccc(C(C)(C)C)cc1` (stereo not given) the value was “inactive”; for `COC(=O)C=C(C)OP(=O)(OC)OC`, “inactive”.

For the molecule `CCCC1COC(Cn2cncn2)(c2ccc(Cl)cc2Cl)O1` (stereo not given), the outcome was inactive. Take `COC(=O)c1ccccc1C(=O)OC`: the outcome was inactive.

For `CCCCNC(=O)n1c(NC(=O)OC)nc2ccccc21`, the outcome was inactive. On to `COc1cnc(OC)n2nc(NS(=O)(=O)c3c(OCC(F)F)cccc3C(F)(F)F)nc12`, for which the result was inactive. Regarding `N#CC(CCc1ccc(Cl)cc1)(Cn1cncn1)c1ccccc1` (stereo not given), the result was inactive. Consider `CNC(=O)ON=CC(C)(C)SC`, for which the result was inactive.

On to `C=CC1(C)OC(=O)N(c2cc(Cl)cc(Cl)c2)C1=O` (stereo not given), for which the result was inactive. In the case of `CN(C)C(=S)SSC(=S)N(C)C`, the result was inactive. As for `O=C(O)c1nc(Cl)ccc1Cl`, the result was inactive. Regarding `CCCCC(CC)COC(=O)c1ccccc1C(=O)OCC(CC)CCCC` (stereo not given), the result was inactive. For `Cc1cc(Cl)ccc1OCC(=O)O` the value was “inactive”; for `C=CCC1=C(C)[C@@H](OC(=O)[C@@H]2[C@@H](C=C(C)C)C2(C)C)CC1=O`, “inactive”; for `CC(Oc1ccc(Cl)cc1Cl)C(=O)O` (stereo not given), “inactive”.

Consider `CCNc1nc(Cl)nc(NC(C)C)n1`, for which the result was inactive. On to `CCc1nn(C)c(C(=O)NCc2ccc(C(C)(C)C)cc2)c1Cl`, for which the outcome was inactive. Take `O=C(Nc1ccccc1)Nc1ccnc(Cl)c1`: the result was inactive. With `COP(N)(=O)SC` (stereo not given), the result was inactive. Consider `N#Cc1nn(-c2c(Cl)cc(C(F)(F)F)cc2Cl)c(N)c1S(=O)C(F)(F)F` (stereo not given), for which the result was inactive. On to `CCOc1cc(Oc2ccc(C(F)(F)F)cc2Cl)ccc1[N+](=O)[O-]`, for which the result was inactive. As to `COc1nc(NC(C)C)nc(NC(C)C)n1`, the outcome was inactive. With `COC(=O)C(C)Oc1ccc(Oc2ccc(Cl)cc2Cl)cc1` (stereo not given), the outcome was inactive. With `C=CCC1=C(C)C(OC(=O)C2C(C=C(C)C)C2(C)C)CC1=O` (stereo not given), the result was inactive. Take `Oc1ccccc1-c1ccccc1`: the result was inactive.
